Assay results published in PubChem BioAssay (NCATS).
Inconclusive results are not listed. Entries that show only a call come without a potency. Calls of active or inactive are those of the source. Calls come from the whole dose curve; as a rule, active = well fitted cell-killing curve with a large enough effect; inconclusive = small, poorly fitted or top-dose-only effect; inactive = flat fitted curve, though single readings scatter.

Assay: Quantitative highthroughput screen to assess conditional lethalithy of P12 Ichikawa cells grown in RPMI1640 with dialyzed fetal bovine serum (RPMI+ds) (AID 1963880); note: nearly all actives have a fitted effect of over 35% in size
Details: ATP luminescence, 48 h; Potency: P12-Ichikawa viability; series mostly up to 45.8 µM
From the text: Assay Provider: Jason Cantor Ph.D.
Department of Biochemistry
University of Wisconsin-Madison, Madison, WI, USA
Chemical screening studies have identified drug sensitivities across hundreds of cancer cell lines but most putative therapeutics fail to translate. Discovery and development of drug candidates in models that more accurately reflect nutrient levels in human blood is a major challenge. Here we performed high-throughput screens in conventional versus Human Plasma-Like Medium (HPLM) to identify compounds that were "missed" when screening using the artificial culture condition. Sets of conditional anticancer compounds spanned phases of clinical development and included non-oncology drugs were assessed. […] We also traced conditional phenotypes for several chemotherapeutics to availability of HPLM-specific metabolites and confirmed others for compounds whose reported targets are encoded by nonessential genes. Our findings establish generalizable strategies for exploiting conditional lethality in HPLM to reveal therapeutic candidates and mechanisms of action in cancer cells.
Described herein are the results of each viability screens against three cell lines: NOMO1 (an acute myeloid leukemia cell line); P12-Ichikawa (a T-cell acute lymphoblastic leukemia); and SEM (a B-cell ALL). Each assay was screened using 3 different cell culture media: homemade human plasma-Like medium with 10% dialyzed fetal bovine serum (HPLM+ds); RPMI1640 with 10% untreated FBS and 5mM glucose (RPMI+s); and RPMI1640 with 10% dialyzed fetal bovine serum and 5 mM glucose (RPMI+ds).
PROTOCOL TABLE (as described by Inglese J, Shamu CE and Guy RK. 2007)
SEQUENCE No. (e.g., 1, 2, 3, etc.); […] (e.g., Cells, Incubation, Reagent, etc.); VALUE and DESCRIPTION.
1; Cells; 5 uL; white, solid bottom 1536-well Greiner assay plate.
2; Compounds; 23 nL; Kalypsis pin tool (Wako USA) equipped with a 1536-well pin head to transfer to the assay plates.
3; Incubation; 48 hours; 37C incubation.
4; Reagent; 3 uL; CellTiter Glo (Promega).
5; Incubation; 5 min, room temperature
6; Detection; Luminescence, Viewlux PerkinElmer.
NOTES (numbers refer to Sequence numbers above)
1. Briefly, 5 ul of cell reagent was dispensed using a Multidrop Combi Dispenser. The NOMO1 and SEM cells were plated at 500 cells/well and the P12-Ichikawa line at 1000 cells/well.
2. After seeding the cells, 23 nL of MIPE 4.1 library compounds (in DMSO) were added to each plate using a Kalypsys 1536 Pintool dispenser. Bortezomib at final concentration of […] and DMSO were added to each plate as positive and negative controls respectively. For each screen, MIPE 4.1 compounds were added over an eleven-point concentration range […] in 3-fold dilutions.
3. Each plate was covered with a stainless steel gasketed lid to prevent evaporation and incubated for 48 hour at 37C, 95% relative humidity, and 5% CO2.
4-5. Three microliter CellTilter-GloTM luminescent substrate mix (Promega) reagent was added to the assay plate and incubated at room temperature for 5 min.
6. The luminescence signal was measured using a ViewLux (PerkinElmer) multiplate reader with a 2 second exposure time per plate. Data for each compound were normalized as percent viability such that measurements for DMSO and the empty well controls in each plate were defined as 100% and 0%, respectively.
Potency is the fitted concentration of half-maximal effect.

| Structure (SMILES) | Potency |
| --- | --- |
| CCN(CC)CCCCNc1nc2cc(Cl)c(Cl)cc2nc1-c1ccc(-c2cccs2)s1 | 26.4 µM (active) |
| O=C(C1CC1)N1CC[C@@H](Cn2c(-c3ccc(-c4ccc5occc5c4)cc3)nc3cnccc32)C1 | inactive |
| CC(=O)C1=C(O)C=C2Oc3c(C(C)=O)c(O)c(C)c(O)c3C2(C)C1=O (stereo not given) | 2.96 µM (active) |
| C[C@H]1Oc2cc(cnc2N)-c2c(nn(C)c2C#N)CN(C)C(=O)c2ccc(F)cc21 | inactive |
| NC(=O)c1ccc(I)c([N+](=O)[O-])c1 | inactive |
| COC(=O)N1CCN(Cc2cccc(NC(=O)Nc3ccc(C)nc3)c2F)CC1 | inactive |
| CS(=O)c1ccc(-c2nc(-c3ccc(F)cc3)c(-c3ccncc3)[nH]2)cc1 (stereo not given) | 8.55 µM (active) |
| CC(C)c1nn(-c2c(Cl)cccc2Cl)c2nc(Cc3ccc(OCCO)cc3)[nH]c(=O)c12 | 0.148 µM (active) |
| C=CC[N+]1([C@H]2C[C@H]3[C@@H]4CC[C@H]5C[C@H](O)[C@@H](N6CCOCC6)C[C@]5(C)[C@@H]4CC[C@]3(C)[C@H]2OC(C)=O)CCCC1 | inactive |
| Cc1ccc(S(=O)(=O)NC(=O)NN2CC3CCCC3C2)cc1 (stereo not given) | 2.96 µM (active) |
| COC(=O)C1=C(C)NC(C)=C(C(=O)OCCN2CCN(C(c3ccccc3)c3ccccc3)CC2)C1c1cccc([N+](=O)[O-])c1 (stereo not given) | inactive |
| O=C1CCc2cc(OCCCCc3nnnn3C3CCCCC3)ccc2N1 | inactive |
| Cn1cc(CNCC2CCN(c3ncc(C(=O)NO)cn3)CC2)c2ccccc21 | 0.372 µM (active) |
| Cc1c(Cn2c(C)nc3c(C(=O)O)cc(N4CCOCC4)cc32)cccc1C(F)(F)F | inactive |
| Nc1nc(OCc2ccccc2)c2[nH]cnc2n1 | inactive |
| COc1ccc(Cc2ccc(NC(N)=O)cc2)cc1-c1cccc(Cl)c1 | inactive |
| CCOC(=O)C1=C(C)NC(=S)NC1c1cccc(O)c1 (stereo not given) | 0.296 µM (active) |
| COc1cc(F)c(C(C)C)cc1-c1ccc(C(F)(F)F)cc1CN1C(=O)O[C@H](c2cc(C(F)(F)F)cc(C(F)(F)F)c2)[C@@H]1C | inactive |
| COc1cc2ncnc(Nc3ccc(F)c(Cl)c3)c2cc1OCCCN1CCOCC1 | inactive |
| CC1(C)CCC(c2ccc(Cl)cc2)=C(CN2CCN(c3ccc(C(=O)NS(=O)(=O)c4ccc(N[C@H](CCN5CCOCC5)CSc5ccccc5)c(S(=O)(=O)C(F)(F)F)c4)cc3)CC2)C1 | 0.264 µM (active) |

| Structure (SMILES) | Potency |
| --- | --- |
| CO[C@H]1C=CO[C@@]2(C)Oc3c(C)c(O)c4c(O)c(c5c(c4c3C2=O)NC2(CCN(CC(C)C)CC2)N=5)=NC(=O)C(C)=CC=C[C@H](C)[C@H](O)[C@@H](C)[C@@H](O)[C@@H](C)[C@H](OC(C)=O)[C@H]1C | inactive |
| CCCn1c(=O)c2[nH]c(-c3cnn(Cc4cccc(C(F)(F)F)c4)c3)nc2n(CC)c1=O | 4.18 µM (active) |
| CC(C)(C)c1cnc(CSc2cnc(NC(=O)C3CCNCC3)s2)o1 | 1.32 µM (active) |
| CN(C)CCCNC(=O)c1ccc(-c2cc(O)c3ncccc3c2)cc1 | inactive |
| CCN(CC)C(=S)SSC(=S)N(CC)CC | 2.96 µM (active) |
| COc1ccc(-c2ccc3c(N4CCOCC4)nc(N4C[C@@H](C)O[C@@H](C)C4)nc3n2)cc1CO | 1.87 µM (active) |
| COc1nccc(-c2c(-c3ccc(F)cc3)ncn2C2CCNCC2)n1 | inactive |
| Cc1ccc(O)c(C(CCN(C(C)C)C(C)C)c2ccccc2)c1 (stereo not given) | inactive |
| C#CCN(C)CC1=Cc2ccccc2Oc2ccccc21 | inactive |
| CC[C@@H]([C@H](C)O)n1ncn(-c2ccc(N3CCN(c4ccc(OCC5CO[C@@](Cn6cncn6)(c6ccc(F)cc6F)C5)cc4)CC3)cc2)c1=O (stereo not given in full) | inactive |
| CC(C)N(CC[C@H](c1ccccc1)c1cc(CO)ccc1O)C(C)C | inactive |
| O=C(CCCCCCC(=O)Nc1cccnc1)NO | 7.43 µM (active) |
| O=C(C=Cc1cccnc1)NCCCCC1CCN(C(=O)c2ccccc2)CC1 | 0.0053 µM (active) |
| C[C@H](CCC(=O)O)[C@H]1CCC2C3C[C@H](O)[C@@H]4C[C@H](O)CC[C@]4(C)C3CC[C@@]21C (stereo not given in full) | inactive |
| O=C(O)Cc1cccc(OCCCN(Cc2cccc(C(F)(F)F)c2Cl)CC(c2ccccc2)c2ccccc2)c1 | inactive |
| Cn1cnc(-c2cc3nccc(Oc4ccc(NC(=S)NC(=O)Cc5ccccc5)cc4F)c3s2)c1 | 18.7 µM (active) |
| O=NN(CCCl)C(=O)NCCCl | inactive |
| COc1cc(NCc2ccc3nc(N)nc(N)c3c2C)cc(OC)c1OC | 10.5 µM (active) |
| CN[C@@H](C)[C@H]1[C@H](O)C[C@@]2(C)[C@@H]3CC[C@H]4C(C)(C)[C@@H](NC)CC[C@@]45C[C@@]35CC[C@]12C | inactive |
| COc1ccccc1N1CCN(CCN(C(=O)C2CCCCC2)c2ccccn2)CC1 | inactive |
